# Assay results taken from PubChem BioAssay (NCI).
# Compounds without any hit were thinned out: in the full panel of roughly 79,000, 15% have a hit. Values without a mark were called inactive. Activity calls are given as the source filed them. Cut-off read from the data, not from the text of the source: active = growth inhibition above about 70%; inactive = the rest.
# Experiments:
# [1] = NCI Yeast Anticancer Drug Screen. Data for the rad50 strain (AID 155);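 note: 0% = growth of vehicle-only cultures of the same strain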; settings: S. cerevisiae rad50 strain growth inhibition; at 50.0 µM; stronger effect = higher value
# Procedure, shortened: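 Relative growth inhibition (compound vs vehicle) was measured in yeast with a defined repair-gene alteration.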
# [2] = NCI Yeast Anticancer Drug Screen. Data for the mec2-1 strain (AID 157); settings: S. cerevisiae mec2-1 strain, at 50.0 µM, stronger effect = higher value
# Procedure, shortened: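 Vehicle-treated cultures served as reference for growth inhibition of compound-exposed mec2-1 yeast.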
# [3] = NCI Yeast Anticancer Drug Screen. Data for the sgs1 mgt1 strain (AID 161);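 note: 0% = growth of cultures given vehicle only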; settings: S. cerevisiae sgs1 mgt1 strain, at 50.0 µM, stronger effect = higher value
# Procedure, shortened: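 Mutant yeast exposed to compound; growth scored against vehicle-only wells.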
# [4] = NCI Yeast Anticancer Drug Screen. Data for the cln2 rad14 strain (AID 165);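 note: 0% = growth equal to vehicle treated cultures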; settings: S. cerevisiae cln2 rad14 strain, at 50.0 µM, stronger effect = higher value
# Procedure, shortened: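 Each compound was tested on cln2 rad14 yeast. Inhibition of growth was calculated against vehicle-exposed controls.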
# [5] = NCI Yeast Anticancer Drug Screen. Data for the bub3 strain (AID 167); settings: S. cerevisiae bub3 mutant strain, at 50.0 µM, stronger effect = higher value
# Procedure, shortened: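 Screening used yeast with an engineered genetic alteration affecting cell cycle control. Compound-exposed cultures were compared with vehicle cultures, and reduced growth was taken as inhibition.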
# [6] = NCI Yeast Anticancer Drug Screen. Data for the mlh1 rad18 strain (AID 175); settings: S. cerevisiae mlh1 rad18 strain growth inhibition; at 50.0 µM; stronger effect = higher value
# Procedure, shortened: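 Vehicle-treated cultures served as the reference for growth inhibition in a yeast strain carrying DNA damage repair alterations exposed to each compound.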
SMILES,growth inhibition [1],growth inhibition [2],growth inhibition [3],growth inhibition [4],growth inhibition [5],growth inhibition [6]
CN(C(=O)c1ccccc1)C1CCCC(=O)CC1 (stereo unspecified),-2.35%,-10%,8.25%,9.95%,-13.6%,-65%
COC(=O)C1=C(O)C(C(=O)OC)[C@@]2(O)[C@@H](C(=O)OC)[C@H](C)C[C@@H]1[C@@H]2C(=O)OC (stereo partly specified),41.6%,15.4%,47%,-1.05%,23.1%,38.5%
C1CCC(C2CCCC2)CC1,7.5%,-0.35%,-13%,-32.6%,-17.2%,4.15%
O=[N+]([O-])c1ccccc1S(=O)(=O)N(CCCCCN(S(=O)(=O)c1ccccc1[N+](=O)[O-])S(=O)(=O)c1ccccc1[N+](=O)[O-])S(=O)(=O)c1ccccc1[N+](=O)[O-],-5.75%,-5.95%,10.8%,20.6%,-27.9%,-11.4%
CCCCCC1(C=O)C(=O)NC(=O)N1C (stereo unspecified),2.25%,-5.45%,-1.45%,-0.45%,-0.05%,-8.2%
Nc1nc2ncc(CCCNc3ccc(C(=O)NC(CCC(=O)O)C(=O)O)cc3)nc2c(=O)[nH]1 (stereo unspecified),33%,15.4%,8.3%,10.2%,3.7%,22.1%
CC(O)(c1ccncc1)c1cc2ccccc2n1S(=O)(=O)c1ccccc1 (stereo unspecified),2.2%,2.65%,14.8%,-20.1%,1.95%,6.15%
CCCCCCCCCCCc1cc(=O)n(-c2cc(Cl)ccc2Cl)n1C,99.1% (active),99.3% (active),99.5% (active),98.7% (active),99% (active),99.2% (active)
Cc1ccc(S(=O)(=O)/C(C#N)=C/NC(=S)Nc2ccc(C)cc2C)cc1,-53.7%,-26.9%,-30.8%,-41.4%,-40.5%,-41.4%
CCCCCCCCCCCCCCCCCCNC(=S)/N=C\C(C(=O)Nc1ccccc1C)=C(/C)O,-9.8%,-11.8%,5.85%,0.55%,-21.4%,-5.65%
O=C(N/N=C\c1ccccc1)Nc1cccc2ccccc12,-27.4%,16.4%,20.3%,-25.9%,27.9%,-9.75%
CC(O)/C=C/C(CCC(C)CO)C(C)C (stereo unspecified),-17%,-27.6%,-26%,-10.2%,-25.9%,-16%
COc1ccc(-c2c(N)nc(=S)[nH]c2C(=O)O)cc1,-8.65%,9.85%,-9.15%,-21.2%,8.75%,-17.7%
CN(C)c1nc(O)cc(=O)[nH]1,5.05%,-0.35%,-6.6%,-34.8%,8.3%,25.3%
Nc1nc(=O)[nH]c2n[nH]nc12,-18.2%,-7.15%,6.7%,-3.15%,-2.35%,0.2%
O=C(CC1=NC2NN(c3ccccc3)C(=O)C2=C1CC(=O)c1ccc([N+](=O)[O-])cc1)c1ccc([N+](=O)[O-])cc1 (stereo unspecified),42.1%,-11.4%,3.4%,2.7%,19.9%,32%
COc1ccc2c(c1)OCCN(C)OC2c1ccccc1 (stereo unspecified),-7.65%,-4.6%,-10.2%,0.5%,11.1%,-1.5%
CCNC(=S)NCC,-11.2%,-28.8%,20.6%,6.7%,0.4%,17.5%
C=CCNC(=S)N1CC(C)C(=O)Nc2ccccc21 (stereo unspecified),-26.1%,-18.2%,-29.9%,6.6%,11.3%,-14.4%
CN(C)c1ccc(/C=N\NC(=S)Nc2ccc3cn[nH]c3c2)cc1,20.9%,-10.9%,-1.15%,8.1%,23.3%,-9.5%
COC(=O)c1sc(C(=O)OC)c2c1CSC2,-6%,5.35%,-18.4%,2.55%,-8%,13.2%

SMILES,growth inhibition [1],growth inhibition [2],growth inhibition [3],growth inhibition [4],growth inhibition [5],growth inhibition [6]
Cc1cc(C(c2ccc(Nc3ccccc3)cc2)c2ccc(Nc3ccccc3)cc2)ccc1Nc1ccccc1,2.35%,-4.65%,7.5%,-7.05%,5.5%,-19.1%
O=C(O)COc1cc(-c2ccccc2)nc2ccc(F)cc12,-3%,16.6%,31.5%,7.25%,3.1%,10.2%
CCN(CC)c1ccc(N=C2C=C(C(=O)Nc3ccccc3)C(=O)c3ccccc32)cc1,-10.9%,-40.3%,-14.4%,6.25%,-3.9%,-21.4%
CCCCCCCC[N+](C)(C)CC#CC[N+](C)(C)CCCCCCCC,46.2%,-14.3%,13.9%,-1.65%,11.1%,44.1%
c1cc2cc3c4c5c(cc6ccc7cc8cc9c%10c8c8c7c6c5c8c5c%10c(c1C9N1CCOCCOCCOCCOCCOCC1)c2c45)C3 (stereo unspecified),-15.1%,-2.35%,3.1%,17.7%,3.35%,-9.9%
CC(=O)C(N)=NCc1ccccc1,10.2%,2.7%,-10.7%,4.6%,25.8%,10.8%
NC(CCCOS(=O)(=O)O)Cc1ccc2ccccc2c1 (stereo unspecified),-10.6%,9.35%,16.6%,10.2%,3.55%,8.9%
CCCC(=O)C1=CC(C(C)C)CCC1C (stereo unspecified),12.6%,-4.4%,-4.05%,-12.2%,1.15%,1%
COc1ccc(OC)c(/C=C/c2ccc(NC(=O)C(Cl)(Cl)Cl)cc2)c1,-11.1%,-3.8%,-12.2%,-36.3%,-2.55%,10.2%
CC(C)NS(=O)(=O)c1ccccc1,19.4%,-3.1%,10.6%,6.75%,0.6%,26.9%
Nc1nnc2c(=O)[nH]cnc2n1,2.25%,-8.8%,-29.2%,-14.4%,-12.2%,-7.35%
Cc1nc2cccc3ccc4cc5ccccc5c1c4c32,69.6%,12.7%,16.1%,7.3%,25.9%,14.9%
CC(=O)CC(=O)NC1CCCC1,-25.8%,-38.6%,-33%,-3.5%,-50%,-13.9%
COC1=C(N(C)C)C(=O)c2ccccc2C1=O,21.4%,0.55%,11.4%,7.3%,-15.3%,4.55%
O=C(c1ccccc1)c1ccncc1,28.2%,-4.4%,-27.2%,-1%,-1.9%,-3.1%
COC(=O)c1ccccc1NC(=O)Nc1ccc(F)c([N+](=O)[O-])c1,3.75%,22.9%,3.15%,0.85%,11.6%,-10.9%
CC1(C)CC2=C(SC3C=CC=CC3N2)C(=O)C1C(=O)C(N)=O (stereo unspecified),-34.7%,-15%,-5.05%,-3.65%,-23.1%,-33.8%
O=C(NNC(=O)c1ccc(Cl)cc1Cl)c1ccccc1,-13.8%,0.2%,-4.75%,-9.9%,-9.2%,-7.8%
Cc1ccc(-n2cc(-c3ccc(Cl)cc3)c3c(NNC(=S)NCc4ccccc4)ncnc32)cc1,30.9%,35%,52.5%,32.4%,40.7%,11.1%
CSCCC(NCc1c(O)ccc2ccc(=O)oc12)C(=O)O (stereo unspecified),-35.6%,-9.1%,-27.9%,7.45%,0.95%,-38%
